Assay results as given in PubChem BioAssay (NCATS).
Records with an inconclusive call do not appear. Where a call stands in place of a potency, no number is given. Activity calls are given as the source filed them. The call rests on the fitted dose curve; in most records, active means well fitted curve in the direction sought with a large enough effect; inconclusive means small, poorly fitted or top-dose-only effect, or another doubt; inactive means no such curve, though single readings can be large; an effect the other way counts as inactive or inconclusive.

Target: Tyrosine-protein kinase Yes (Homo sapiens) (UniProt P07947)
Sequence (P07947 whole entry, looked up): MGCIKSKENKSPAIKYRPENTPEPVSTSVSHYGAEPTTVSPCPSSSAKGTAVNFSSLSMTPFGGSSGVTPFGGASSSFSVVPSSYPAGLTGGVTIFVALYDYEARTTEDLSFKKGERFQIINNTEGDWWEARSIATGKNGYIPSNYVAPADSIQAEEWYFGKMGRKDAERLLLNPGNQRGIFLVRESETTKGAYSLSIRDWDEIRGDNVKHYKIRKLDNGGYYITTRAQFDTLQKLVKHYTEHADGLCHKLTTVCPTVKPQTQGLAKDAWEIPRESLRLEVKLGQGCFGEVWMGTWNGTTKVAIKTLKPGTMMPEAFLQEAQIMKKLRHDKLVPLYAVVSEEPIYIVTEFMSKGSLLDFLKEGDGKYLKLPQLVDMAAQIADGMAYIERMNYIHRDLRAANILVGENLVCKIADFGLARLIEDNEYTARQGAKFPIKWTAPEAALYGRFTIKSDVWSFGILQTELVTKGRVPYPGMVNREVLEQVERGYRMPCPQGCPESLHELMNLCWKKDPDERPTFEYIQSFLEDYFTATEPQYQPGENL
Experiment: qHTS for small molecule inhibitors of Yes1 kinase: Primary Screen (AID 686947); further: nearly all actives have a fitted effect of over 60% in size; further: potency means the concentration at half of the fitted maximal effect
Conditions: Yes1 kinase biochemical qHTS inhibition; series mostly up to 76.9 µM
Procedure, shortened: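 Yes1 (4 nM) preincubated 20 min with compound, then 60 min room-temperature reaction with 0.1 mM ATP and 0.3 mg/mL poly(E4Y) in pH 7.5 Tris, 10 mM MgCl2. ADP measured by ADP-Glo luminescence, normalised to enzyme/no-enzyme controls.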

SMILES	Potency
C[C@H](NC(=O)Cc1cc(F)cc(F)c1)C(=O)N[C@@H]1C(=O)N(C)c2ccccc2-c2ccccc21	inactive
COc1cc2c(cc1OC)CN(CCc1ccc(NC(=O)c3cccc4c(=O)c5cccc(OC)c5[nH]c34)cc1)CC2	inactive
Oc1cccc(-c2nc(N3CCOCC3)c3oc4ncccc4c3n2)c1	inactive
CC1(C)Cc2c(-c3ccccc3)c(-c3ccc(Cl)cc3)c(CC(=O)O)n2C1	inactive
CN(C(=O)c1ccc(F)cc1C(F)(F)F)C1CCN(c2nnc(-c3ccnn3C)c3ccccc23)CC1	inactive
Cn1cc(-c2ccc3nnc(C(F)(F)c4ccc5ncccc5c4)n3n2)cn1	inactive
CCCc1nn(C)c2c(=O)[nH]c(-c3cc(S(=O)(=O)N4CCN(C)CC4)ccc3OCC)nc12	inactive
Cn1c(=O)c(F)c(Nc2ccc(I)cc2F)c2c(=O)n(C[C@@H](O)CO)cnc21	inactive
O=c1ncn2nc(Sc3ccc(F)cc3F)ccc2c1-c1c(Cl)cccc1Cl	inactive
CCc1ccc(CCOc2ccc(CC3SC(=O)NC3=O)cc2)nc1 (configuration not stated)	1730 nM (active)
O=C(c1cc(Cc2n[nH]c(=O)c3ccccc23)ccc1F)N1CCN(C(=O)C2CC2)CC1	inactive
CCC(C)(C)C(=O)O[C@H]1C[C@@H](C)C=C2C=C[C@H](C)[C@H](CC[C@@H]3C[C@@H](O)CC(=O)O3)[C@H]21	inactive
Cc1cc(Nc2nc(N[C@@H](C)c3ncc(F)cn3)ncc2Cl)n[nH]1	772 nM (active)
Cc1cnc(Nc2ccc(OCCN3CCCC3)cc2)nc1Nc1cccc(S(=O)(=O)NC(C)(C)C)c1	inactive
O=c1[nH]c(-c2ccc(C(F)(F)F)cc2)nc2c1CSCC2	inactive
CCc1cncnc1N1CCN(Cc2nc3ccc(C(F)(F)F)cc3[nH]2)CC1	inactive
C/C(=C\C(=O)Nc1ccccc1C(=O)O)c1ccc2ccccc2c1	inactive
O=S(=O)(N=Cc1c(O)ccc2ccccc12)c1cccs1	inactive

SMILES	Potency
C[C@@H]1CN(Cc2ccc(F)cc2)[C@@H](C)CN1C(=O)c1cc2c(C(=O)C(=O)N(C)C)cn(C)c2cc1Cl	inactive
CN(C)C(=O)c1ccc(S(=O)(=O)c2ccc(NC(=O)[C@@](C)(O)C(F)(F)F)c(Cl)c2)cc1	inactive
O=C(O)c1ccc(-c2c[nH]c3ccc(-c4ccccc4)cc23)cc1C1CCCC1	1540 nM (active)
CCN(c1ccccc1)c1cc(NC)[n+](C)c(C)n1	inactive
S=C(NCc1ccc2c(c1)OCO2)N1CCN(c2ncnc3c2oc2ccccc23)CC1	inactive
O=C1[C@H](Cc2ccc(O)cc2)N2C(=O)CCN(C(=O)NCc3ccccc3)[C@H]2CN1Cc1cccc2ccccc12	inactive
CC[C@H](Nc1ncnc2nc[nH]c12)c1nc2cccc(F)c2c(=O)n1-c1ccccc1	inactive
O=C(OCC#CCSc1nnc(-c2ccc3ccccc3c2)o1)c1cc2ccccc2s1	inactive
COc1ccc(COc2cc3oc(=O)c4cc(C(C)O)ccc4c3cc2OC)cc1 (configuration not stated)	inactive
CCC(C)n1ncn(-c2ccc(N3CCN(c4ccc(OC[C@H]5CO[C@](Cn6cncn6)(c6ccc(Cl)cc6Cl)O5)cc4)CC3)cc2)c1=O (some centres not stated)	inactive
C[C@]1(c2nc3c(C(N)=O)cccc3[nH]2)CCCN1	inactive
CN([C@@H](Cc1ccc(OS(=O)(=O)c2cccc3cnccc23)cc1)C(=O)N1CCN(c2ccccc2)CC1)S(=O)(=O)c1cccc2cnccc12	inactive
C[C@]12CC[C@H](O)CC1=CC[C@@H]1[C@H]2CC[C@]2(C)C(c3cccnc3)=CC[C@H]12	inactive
CCOc1ccc(Cc2cc([C@@H]3O[C@H](CO)[C@@H](O)[C@H](O)[C@@H]3O)ccc2Cl)cc1	inactive
COc1ccc(-c2ccc3c(N4CCOCC4)nc(N4C[C@@H](C)O[C@@H](C)C4)nc3n2)cc1CO	inactive
COc1c(Cl)cc2c([nH]c3cnccc32)c1NC(=O)c1cccnc1C	inactive
CNC(=O)c1ccc(C)c(-n2c(C)cc(OCc3ccc(F)cc3F)c(Br)c2=O)c1	inactive
O=C(O)[C@@H](c1ccc(OCc2ccc3ccccc3n2)cc1)C1CCCC1	inactive

Test system: not listed separately
Experiment: qHTS for small molecule inhibitors of Yes1 kinase: Counter Assay (AID 686950);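 further: no kinase present so only ADP-Glo detection of a fixed ADP amount is tested; luminescence from ADP-Glo reporting ADP in a fixed ATP and ADP mixture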
Conditions: series mostly up to 76.9 µM
Procedure, shortened: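 Enzyme-free detection counter-screen: compounds preincubated 20 min in buffer, then 0.08 mM ATP plus 0.02 mM ADP added for 60 min at room temperature; ADP-Glo luminescence. Buffer 50 mM Tris pH 7.5, 10 mM MgCl2, 150 mM NaCl; normalized to ATP+ADP and ATP-only controls.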

SMILES	outcome
C[C@H](NC(=O)Cc1cc(F)cc(F)c1)C(=O)N[C@@H]1C(=O)N(C)c2ccccc2-c2ccccc21	inactive
COc1cc2c(cc1OC)CN(CCc1ccc(NC(=O)c3cccc4c(=O)c5cccc(OC)c5[nH]c34)cc1)CC2	inactive
Oc1cccc(-c2nc(N3CCOCC3)c3oc4ncccc4c3n2)c1	inactive
CC1(C)Cc2c(-c3ccccc3)c(-c3ccc(Cl)cc3)c(CC(=O)O)n2C1	inactive
CN(C(=O)c1ccc(F)cc1C(F)(F)F)C1CCN(c2nnc(-c3ccnn3C)c3ccccc23)CC1	inactive
Cn1cc(-c2ccc3nnc(C(F)(F)c4ccc5ncccc5c4)n3n2)cn1	inactive
CCCc1nn(C)c2c(=O)[nH]c(-c3cc(S(=O)(=O)N4CCN(C)CC4)ccc3OCC)nc12	inactive
Cn1c(=O)c(F)c(Nc2ccc(I)cc2F)c2c(=O)n(C[C@@H](O)CO)cnc21	inactive
O=c1ncn2nc(Sc3ccc(F)cc3F)ccc2c1-c1c(Cl)cccc1Cl	inactive
CCc1ccc(CCOc2ccc(CC3SC(=O)NC3=O)cc2)nc1 (configuration not stated)	inactive
O=C(c1cc(Cc2n[nH]c(=O)c3ccccc23)ccc1F)N1CCN(C(=O)C2CC2)CC1	inactive
CCC(C)(C)C(=O)O[C@H]1C[C@@H](C)C=C2C=C[C@H](C)[C@H](CC[C@@H]3C[C@@H](O)CC(=O)O3)[C@H]21	inactive
Cc1cc(Nc2nc(N[C@@H](C)c3ncc(F)cn3)ncc2Cl)n[nH]1	inactive
Cc1cnc(Nc2ccc(OCCN3CCCC3)cc2)nc1Nc1cccc(S(=O)(=O)NC(C)(C)C)c1	inactive
O=c1[nH]c(-c2ccc(C(F)(F)F)cc2)nc2c1CSCC2	inactive
CCc1cncnc1N1CCN(Cc2nc3ccc(C(F)(F)F)cc3[nH]2)CC1	inactive
C/C(=C\C(=O)Nc1ccccc1C(=O)O)c1ccc2ccccc2c1	inactive
O=S(=O)(N=Cc1c(O)ccc2ccccc12)c1cccs1	inactive

SMILES	outcome
C[C@@H]1CN(Cc2ccc(F)cc2)[C@@H](C)CN1C(=O)c1cc2c(C(=O)C(=O)N(C)C)cn(C)c2cc1Cl	inactive
CN(C)C(=O)c1ccc(S(=O)(=O)c2ccc(NC(=O)[C@@](C)(O)C(F)(F)F)c(Cl)c2)cc1	inactive
O=C(O)c1ccc(-c2c[nH]c3ccc(-c4ccccc4)cc23)cc1C1CCCC1	inactive
CCN(c1ccccc1)c1cc(NC)[n+](C)c(C)n1	inactive
S=C(NCc1ccc2c(c1)OCO2)N1CCN(c2ncnc3c2oc2ccccc23)CC1	inactive
O=C1[C@H](Cc2ccc(O)cc2)N2C(=O)CCN(C(=O)NCc3ccccc3)[C@H]2CN1Cc1cccc2ccccc12	inactive
CC[C@H](Nc1ncnc2nc[nH]c12)c1nc2cccc(F)c2c(=O)n1-c1ccccc1	inactive
O=C(OCC#CCSc1nnc(-c2ccc3ccccc3c2)o1)c1cc2ccccc2s1	inactive
COc1ccc(COc2cc3oc(=O)c4cc(C(C)O)ccc4c3cc2OC)cc1 (configuration not stated)	inactive
CCC(C)n1ncn(-c2ccc(N3CCN(c4ccc(OC[C@H]5CO[C@](Cn6cncn6)(c6ccc(Cl)cc6Cl)O5)cc4)CC3)cc2)c1=O (some centres not stated)	inactive
C[C@]1(c2nc3c(C(N)=O)cccc3[nH]2)CCCN1	inactive
CN([C@@H](Cc1ccc(OS(=O)(=O)c2cccc3cnccc23)cc1)C(=O)N1CCN(c2ccccc2)CC1)S(=O)(=O)c1cccc2cnccc12	inactive
C[C@]12CC[C@H](O)CC1=CC[C@@H]1[C@H]2CC[C@]2(C)C(c3cccnc3)=CC[C@H]12	inactive
CCOc1ccc(Cc2cc([C@@H]3O[C@H](CO)[C@@H](O)[C@H](O)[C@@H]3O)ccc2Cl)cc1	inactive
COc1ccc(-c2ccc3c(N4CCOCC4)nc(N4C[C@@H](C)O[C@@H](C)C4)nc3n2)cc1CO	inactive
COc1c(Cl)cc2c([nH]c3cnccc32)c1NC(=O)c1cccnc1C	inactive
CNC(=O)c1ccc(C)c(-n2c(C)cc(OCc3ccc(F)cc3F)c(Br)c2=O)c1	inactive
O=C(O)[C@@H](c1ccc(OCc2ccc3ccccc3n2)cc1)C1CCCC1	inactive
